Inconclusive results are not listed. Active and inactive are the calls of the source. The calls were made as follows: active = hit-call score of the fitted dose curve at least 0.9, where 1 is the maximum; inconclusive = response in the unintended direction; inactive = score below 0.9.
target: Estrogen receptor beta (Homo sapiens) (UniProt Q92731); test: OT_ER_ERbERb_0480: Odyssey Thera (OT) 8-hour HEK293T Protein-Complementation Assay for Estrogen Receptor-beta/-beta Homodimer (AID 2283357);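 also: active means signal gain over DMSO baseline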
How it was run: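 Fluorescence gain from complemented reporter fragments on ER-beta LBD homodimer in HEK293T was quantified against DMSO controls after 8 h treatment, fixation in 4% formaldehyde and Draq5 staining.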

Chain of Estrogen receptor beta (Homo sapiens) (Q92731 whole entry, looked up, the tested form may be a part): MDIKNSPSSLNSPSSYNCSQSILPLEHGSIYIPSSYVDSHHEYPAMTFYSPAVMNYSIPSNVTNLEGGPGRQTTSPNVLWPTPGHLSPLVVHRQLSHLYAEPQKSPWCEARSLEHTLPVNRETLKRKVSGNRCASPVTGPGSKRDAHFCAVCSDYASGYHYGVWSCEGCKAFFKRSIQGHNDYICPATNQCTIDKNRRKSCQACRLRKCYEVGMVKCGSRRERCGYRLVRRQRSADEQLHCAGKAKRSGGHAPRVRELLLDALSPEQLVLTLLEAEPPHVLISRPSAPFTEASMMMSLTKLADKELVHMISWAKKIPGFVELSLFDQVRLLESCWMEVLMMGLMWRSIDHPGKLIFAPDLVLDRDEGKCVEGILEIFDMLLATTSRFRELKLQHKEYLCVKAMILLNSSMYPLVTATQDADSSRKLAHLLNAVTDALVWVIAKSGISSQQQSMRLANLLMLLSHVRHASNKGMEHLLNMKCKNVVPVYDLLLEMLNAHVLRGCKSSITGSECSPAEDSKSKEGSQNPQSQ

SMILES	outcome	AC50
Cc1cc(S(=O)(=O)O)ccc1N=Nc1c(O)ccc2ccccc12	inactive	
O=C1NC2NC(=O)NC2N1 (stereo not given)		22.1 µM (active)
CSCCC=O	inactive	
O=C(CC(=O)c1ccccc1)c1ccccc1	inactive	
[O-]n1ccccc1=S.[O-]n1ccccc1=S.[Zn+2]	inactive	

target: human Peroxisome Proliferator-activated Receptor alpha (PPARa), PPARA (gene 5465) (UniProt Q07869); test: NVS_NR_hPPARa: NovaScreen (NVS) Nuclear Receptor Binding Assay for human Peroxisome Proliferator-activated Receptor alpha (PPARa) (AID 2283359);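 also: activity means loss of TR-FRET signal versus DMSO baseline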
How it was run: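 One-hour incubation, cell-free extracted protein, TR-FRET binding readout; signal loss vs DMSO scored. Screen: 25 uM duplicates, confirmatory dose series for actives.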

Chain of human Peroxisome Proliferator-activated Receptor alpha (PPARa), PPARA (gene 5465) (Q07869 whole entry, looked up): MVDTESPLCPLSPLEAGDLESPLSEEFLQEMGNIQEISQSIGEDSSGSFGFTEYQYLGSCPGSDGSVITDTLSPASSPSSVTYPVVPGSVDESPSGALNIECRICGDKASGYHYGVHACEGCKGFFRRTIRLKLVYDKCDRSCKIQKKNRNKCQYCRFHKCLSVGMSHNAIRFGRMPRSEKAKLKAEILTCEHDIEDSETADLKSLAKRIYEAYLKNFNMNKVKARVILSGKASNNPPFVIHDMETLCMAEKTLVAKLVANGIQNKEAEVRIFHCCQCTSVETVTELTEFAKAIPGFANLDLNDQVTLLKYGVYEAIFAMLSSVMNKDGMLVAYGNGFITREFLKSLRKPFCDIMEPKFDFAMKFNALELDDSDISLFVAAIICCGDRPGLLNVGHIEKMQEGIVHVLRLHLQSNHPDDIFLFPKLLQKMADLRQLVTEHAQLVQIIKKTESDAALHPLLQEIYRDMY

SMILES	outcome
O=[N+]([O-])c1ccc(O)cc1C(F)(F)F	inactive
CCCCCCCC/C=C\CCCCCCCC(=O)OCC	inactive
CC(C)CCCCCCCCCCCCCCC(=O)O	inactive
O=P(O)(O)O	inactive
CCCCCC(=O)CC	inactive
Clc1ccc(C(c2ccccc2Cl)C(Cl)Cl)cc1 (stereo not given)	inactive

target: PGR (gene 5241) (UniProt P06401); test: NVS_NR_hPR: NovaScreen (NVS) Nuclear Receptor Binding Assay for human Progestron Receptor (PR) (AID 2283360);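 also: active means loss of bound radioligand signal versus DMSO baseline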
How it was run: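 Competitive displacement of a labelled radioligand from T47D-derived receptor protein is measured in a cell-free format. Initial testing uses 25 uM in duplicate, with positive and negative controls on every plate.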

Chain of PGR (gene 5241) (P06401 whole entry, looked up): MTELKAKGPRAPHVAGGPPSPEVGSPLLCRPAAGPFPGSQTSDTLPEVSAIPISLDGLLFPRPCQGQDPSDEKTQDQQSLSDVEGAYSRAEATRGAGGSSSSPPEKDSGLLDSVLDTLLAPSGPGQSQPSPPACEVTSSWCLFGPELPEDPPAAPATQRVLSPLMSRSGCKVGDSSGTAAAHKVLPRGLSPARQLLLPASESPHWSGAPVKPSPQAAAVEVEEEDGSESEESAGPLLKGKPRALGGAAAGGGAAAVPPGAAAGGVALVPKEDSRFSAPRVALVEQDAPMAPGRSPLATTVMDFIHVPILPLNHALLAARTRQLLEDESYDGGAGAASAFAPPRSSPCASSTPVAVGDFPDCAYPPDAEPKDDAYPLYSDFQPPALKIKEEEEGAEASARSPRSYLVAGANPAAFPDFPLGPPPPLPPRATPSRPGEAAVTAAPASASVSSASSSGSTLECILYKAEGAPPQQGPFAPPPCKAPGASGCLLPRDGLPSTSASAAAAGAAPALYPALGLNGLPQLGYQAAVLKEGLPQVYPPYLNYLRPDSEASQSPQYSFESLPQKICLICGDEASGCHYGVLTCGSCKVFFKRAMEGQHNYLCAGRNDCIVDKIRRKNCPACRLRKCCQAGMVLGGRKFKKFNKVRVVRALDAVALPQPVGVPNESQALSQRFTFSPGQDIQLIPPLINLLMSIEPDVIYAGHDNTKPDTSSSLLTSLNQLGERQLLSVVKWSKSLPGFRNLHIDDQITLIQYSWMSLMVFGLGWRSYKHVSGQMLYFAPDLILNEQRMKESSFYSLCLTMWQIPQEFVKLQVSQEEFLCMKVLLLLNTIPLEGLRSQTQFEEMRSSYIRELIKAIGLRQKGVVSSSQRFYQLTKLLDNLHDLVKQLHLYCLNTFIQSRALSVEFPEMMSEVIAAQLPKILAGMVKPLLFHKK

SMILES	outcome
C=C(C)C(=O)OCCOCCOCCOC(=O)C(=C)C	inactive
CS(=O)(=O)c1ccc(C2=C(c3ccccc3)C(=O)OC2)cc1	inactive
CCC(C)c1cc([N+](=O)[O-])cc([N+](=O)[O-])c1OC(=O)OC(C)C (stereo not given)	inactive
ClC(c1ccccc1)(c1ccccc1)c1ccccc1	inactive

— PubChem BioAssay (EPA / NIEHS)
